Measurements reported in PubChem BioAssay AID425 (Sanford-Burnham Center for Chemical Genomics, 2006).
Among all 110,000 compounds or so, about 190 (0.17%) were called active. What follows is part of a selection rich in actives, with near analogues and random picks from the rest. Measured potencies and affinities stand elsewhere. Unmarked numbers belong to inactive results. Rule as the data show it: active = inhibition above about 50%; inactive = the rest.

These molecules were tested against Dual specificity protein phosphatase 6 (Rattus norvegicus) (UniProt Q64346) (assay: inhibition of rat DUSP6 enzyme activity – biochemical, in vitro, primary screen (AID 425;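 also: plate controls were vehicle for no effect and reference inhibitor for full effect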)). Settings: recombinant MKP-3 phosphatase activity, fluorescence; at 20 µM; hits give high values.
Chain of Dual specificity protein phosphatase 6 (Rattus norvegicus) (Q64346 whole entry, looked up): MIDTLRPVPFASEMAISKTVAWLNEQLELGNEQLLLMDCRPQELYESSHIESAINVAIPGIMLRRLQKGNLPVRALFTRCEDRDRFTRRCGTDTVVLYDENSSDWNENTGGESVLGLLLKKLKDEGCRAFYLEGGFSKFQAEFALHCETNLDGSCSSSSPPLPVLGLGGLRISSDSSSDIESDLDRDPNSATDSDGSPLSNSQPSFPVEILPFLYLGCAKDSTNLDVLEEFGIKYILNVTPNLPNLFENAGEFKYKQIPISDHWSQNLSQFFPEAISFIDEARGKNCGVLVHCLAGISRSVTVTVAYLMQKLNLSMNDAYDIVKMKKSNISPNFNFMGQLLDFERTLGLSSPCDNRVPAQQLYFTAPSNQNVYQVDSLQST

Question: `O=C(NCC1CCCO1)c1cc2nc(-c3ccco3)cc(C(F)(F)F)n2n1` (configuration not stated) was tested. Which inhibition did it give?
Answer: 0.3%

Question: How did the inhibition turn out when `O=C1NC(=O)/C(=C/c2ccc(-c3ccc(O)c(C(=O)O)c3)o2)S1` was run?
Answer: 105% (active)

Question: For `Cc1ccc(S(=O)(=O)N=C2C=CC(=O)C=C2)c(C)c1`, which inhibition is on record?
Answer: 7.6%

Question: For `O=C1CC(c2cccs2)CC2=C1C(c1ccsc1)Nc1ccccc1N2` (configuration not stated), which inhibition is on record?
Answer: -0.1%

Question: For `Cc1cc(I)c2c(c1)C1C=CCC1C(C(=O)O)N2` (configuration not stated), which inhibition is on record?
Answer: 103% (active)

Question: Which inhibition does the source give for `Cc1ccnc(NS(=O)(=O)c2ccc(NC(=O)c3cccc(I)c3)cc2)n1` here?
Answer: 1.1%

Question: Which inhibition does the source give for `CCOC(=O)c1ccc(NC(=O)CN(c2ccccc2OC)S(=O)(=O)c2ccccc2)cc1` here?
Answer: -2.1%

Question: How did the inhibition turn out when `CC(=O)Nc1ccc(S(=O)(=O)NN2C(=O)c3ccccc3C2=O)cc1` was run?
Answer: 2.6%

Question: With `COc1ccc(C2CC(=O)C3=C(C2)Nc2ccccc2NC3c2cccs2)cc1` (configuration not stated) as the molecule, how does the inhibition read?
Answer: 3.6%

Question: `O=C1c2ccccc2-c2onc3ccc(Oc4ccc(Cl)cc4)c1c23` was tested. Which inhibition did it give?
Answer: 92.2% (active)

Question: For `COc1ccc(CCNC(=O)C2CCN(S(=O)(=O)N3CCCCC3)CC2)cc1OC`, which inhibition is on record?
Answer: -1.4%

Question: With `O=C1c2ccccc2C(=O)N1/N=C/c1ccc(Cl)c([N+](=O)[O-])c1` as the molecule, how does the inhibition read?
Answer: -2.1%

Question: How did the inhibition turn out when `COc1cc(Br)c(/C=C2/SC(=S)NC2=O)cc1OC` was run?
Answer: -0.6%

Question: How did the inhibition turn out when `Cc1nn(-c2ccccc2)c(C)c1Sc1ccc(Br)cc1` was run?
Answer: 0.2%

Question: With `Cc1ccc(S(=O)(=O)/N=C2/C=C(Cl)C(=O)c3ccccc32)cc1` as the molecule, how does the inhibition read?
Answer: 52.7% (active)

Question: With `Cc1ccc(NC(=O)C(=O)NCC(C)C)cc1` as the molecule, how does the inhibition read?
Answer: -6.8%

Question: With `CC(=O)O[C@@]12CO[C@@H]1C[C@H](O)[C@@]1(C)C(=O)[C@H](O)C3=C(C)[C@@H](OC(=O)[C@H](O)[C@@H](NC(=O)OC(C)(C)C)c4ccccc4)C[C@](O)([C@@H](OC(=O)c4ccccc4)[C@H]21)C3(C)C` as the molecule, how does the inhibition read?
Answer: -0.3%

Question: For `CCOc1cccc(=[O+]CC)c2c(C)oc(C)c12`, which inhibition is on record?
Answer: 96.5% (active)

Question: `Cc1cc(/C=C2\C(=O)NC(=S)N(c3cccc(Cl)c3)C2=O)c(C)n1C` was tested. Which inhibition did it give?
Answer: -0.4%

Question: With `CCCCSc1nc(C)c(CC(=O)OC)c(=O)[nH]1` as the molecule, how does the inhibition read?
Answer: -20.2%

Question: How did the inhibition turn out when `N#Cc1c(N)sc2c1CCN(Cc1ccccc1)C2` was run?
Answer: 14.1%

Question: With `Cc1cc2nc3s/c(=C/c4ccc(-c5ccc(Cl)cc5)o4)c(=O)n3c2cc1C` as the molecule, how does the inhibition read?
Answer: 0.8%

Question: `COc1ccc(Cl)cc1C(=O)Nc1ccc(N(C)C)cc1` was tested. Which inhibition did it give?
Answer: 0.6%

Question: `CCCCNCCCOc1ccccc1CC` was tested. Which inhibition did it give?
Answer: -0.3%

Question: Which inhibition does the source give for `Cc1ccc2nc(NC(=O)c3ccccc3)sc2c1` here?
Answer: 1.9%

Question: For `Cn1c(=O)oc2cc(S(=O)(=O)Nc3ccc(Cl)cc3F)ccc21`, which inhibition is on record?
Answer: -2.1%

Question: With `O=[N+]([O-])c1ccc(C2Nc3c(I)cccc3C3C=CCC32)cc1` (configuration not stated) as the molecule, how does the inhibition read?
Answer: 4.4%

Question: `O=C(c1ccco1)N1CCN(S(=O)(=O)c2ccc(Br)s2)CC1` was tested. Which inhibition did it give?
Answer: -14.7%

Question: For `O=C(Nc1ccc(-c2cn3ccsc3n2)cc1)C1COc2ccccc2O1` (configuration not stated), which inhibition is on record?
Answer: 2.3%

Question: With `C=CCN1C(=O)/C(=C\c2ccc([N+](=O)[O-])o2)C(=O)NC1=S` as the molecule, how does the inhibition read?
Answer: 95.8% (active)

Question: For `O=[N+]([O-])c1cc(N=Cc2ccc(Br)s2)ccc1Cl`, which inhibition is on record?
Answer: 0.8%

Question: With `Oc1ccc(N=Cc2cc(Br)cc(Br)c2O)cc1` as the molecule, how does the inhibition read?
Answer: 9.6%

Question: How did the inhibition turn out when `NC(=S)n1[nH]c(-c2ccccc2)c(N=Nc2ccc(C(=O)O)cc2)c1=O` was run?
Answer: -0.5%

Question: Which inhibition does the source give for `COc1ccc(C2C(C(=O)OC(C)C)=C(C)N=c3s/c(=C/c4c[nH]c5ccccc45)c(=O)n32)cc1` (configuration not stated) here?
Answer: 3.4%

Question: Which inhibition does the source give for `CCOc1cccc(=O)c2c(C)oc(C)c12` here?
Answer: 1.6%

Question: For `COc1ccc(/C=C/C(=O)NC(=S)Nc2ccc(S(=O)(=O)N=C(N)N)cc2)cc1`, which inhibition is on record?
Answer: -1.1%

Question: How did the inhibition turn out when `Cc1nc2ncccn2c1-c1csc(Nc2cccc(O)c2)n1` was run?
Answer: 2.7%

Question: `COc1ccc(NC(=O)CN(c2ccc(C)cc2)S(=O)(=O)c2ccc(SC)cc2)cc1OC` was tested. Which inhibition did it give?
Answer: 0.5%

Question: For `COc1ccc(Cn2c3nc4ccccc4nc3c3c(=O)n(Cc4ccco4)cnc32)cc1`, which inhibition is on record?
Answer: 2.5%

Question: With `CCC(C)NC(=O)/C(=C\c1ccc(OC(C)=O)c(OC)c1)NC(C)=O` (configuration not stated) as the molecule, how does the inhibition read?
Answer: 97.1% (active)

Question: How did the inhibition turn out when `O=C(NCc1cccs1)C1CCN(S(=O)(=O)N2CCCC2)CC1` was run?
Answer: 3.1%

Question: `Cc1ccc2c(c1)C1C=CCC1C(c1ccc([N+](=O)[O-])cc1)N2` (configuration not stated) was tested. Which inhibition did it give?
Answer: 3.4%

Question: How did the inhibition turn out when `O=C(O)C1Nc2c(Cl)cc(Cl)cc2C2C=CCC12` (configuration not stated) was run?
Answer: 98.5% (active)

Question: How did the inhibition turn out when `O=C1NC(=S)N/C1=C\c1ccc(-c2cc([N+](=O)[O-])ccc2Br)o1` was run?
Answer: 50% (active)

Question: How did the inhibition turn out when `Cc1ccccc1C(=O)Nc1cccc(C(=O)Nc2ccccc2Cl)c1` was run?
Answer: 0.2%

Question: `COc1cc(F)ccc1S(=O)(=O)N1CCCCCC1` was tested. Which inhibition did it give?
Answer: -0.1%

Question: With `COc1ccc(OC)c(/C=c2\sc3nc(-c4cccs4)nn3c2=O)c1` as the molecule, how does the inhibition read?
Answer: 0.4%

Question: `Nc1ccc(S(=O)(=O)O)c2cccc(S(=O)(=O)O)c12` was tested. Which inhibition did it give?
Answer: -2.3%

Question: How did the inhibition turn out when `NC(=O)C1CCN(C(=O)CN2CCCc3ccccc32)CC1` was run?
Answer: 1.6%

Question: Which inhibition does the source give for `OCCCc1nc2ccccc2n1Cc1ccc2ccccc2c1` here?
Answer: 3.2%

Question: How did the inhibition turn out when `Cc1cc(C)c2nc3s/c(=C\c4ccc(-c5ccc(Cl)c(C(=O)O)c5)o4)c(=O)n3c2c1` was run?
Answer: 19.9%

Question: With `O=C1C(Nc2ccc(Cl)cc2)=C(N2CCCCC2)C(=O)c2ccccc21` as the molecule, how does the inhibition read?
Answer: 55.2% (active)

Question: For `COc1cccc(C2C(C(=O)Nc3ccccc3)=C(C)N=C3SCC(=O)N32)c1` (configuration not stated), which inhibition is on record?
Answer: 3.3%

Question: How did the inhibition turn out when `Cc1ccc(OCC(=O)N/N=C\c2ccc(-c3ccc([N+](=O)[O-])cc3)o2)cc1` was run?
Answer: -0.5%

Question: `Cc1ccc(S(=O)(=O)NC(C)(C)CN2CCN(CC(C)(C)NS(=O)(=O)c3ccc(C)cc3)CC2)cc1` was tested. Which inhibition did it give?
Answer: -0.5%

Question: Which inhibition does the source give for `COc1ccc(/C=C/C(=O)Nc2ccc(C)c([N+](=O)[O-])c2)cc1OC` here?
Answer: -0.5%

Question: With `CCOc1ccc(NC(=O)CSC(N)=O)cc1` as the molecule, how does the inhibition read?
Answer: -0.4%
